# Source: ChEMBL document CHEMBL4513146, “CO-ADD screening of Karazin Kharkiv National University (Ukraine) compounds”
# Results with a measured potency or affinity are listed apart.
# What was measured:
# Staphylococcus aureus = conditions: Concentration 32 ug.mL-1;; ASSAY_TEST Inhibition of Bacterial Growth; detection method Absorption (OD600); MEDIA CAMHB; plate type 384well; NBS; CORNING #3640; time 18 hr
# Escherichia coli = conditions: Concentration 32 ug.mL-1;; ASSAY_TEST Inhibition of Bacterial Growth; detection method Absorption (OD600); MEDIA CAMHB; plate type 384well; NBS; CORNING #3640; time 18 hr
Structure (SMILES),Inhibition (Staphylococcus aureus) [%],Inhibition (Escherichia coli) [%]
COc1ccc(CNC(=O)CSc2nnc3c4cc(-c5ccc(OC)cc5)nn4ccn23)cc1,4.43,0.23
O=C(CSc1nnc2c3cc(-c4ccc(F)cc4)nn3ccn12)NCc1ccccc1,-2.17,-6.24
O=S(=O)(c1ccc2nncn2c1)N(Cc1ccccc1F)c1cccc(F)c1,-5.69,-18.72
Cc1ccc(Sc2ccc3nn(CC(=O)Nc4cccc(Cl)c4)c(=O)n3n2)cc1,-1.85,-11.91
O=C(Cn1nc2c(Oc3ccccc3)nccn2c1=O)Nc1ccc(F)cc1F,6.01,-8.04
COc1ccc(NC(=O)Cn2nc3c4cc(-c5ccc(C)c(C)c5)nn4ccn3c2=O)cc1,11.77,-2.93
CCOc1ccc(-n2ccn3c(SCC(=O)Nc4ccc(C)cc4)nnc3c2=O)cc1,15.66,2.17
O=C(CSc1nc2ccccc2n2cnnc12)NCc1ccccc1Cl,1.47,-4.49
CCCCn1c(=O)c2sccc2n2c(SCc3cccc(C(F)(F)F)c3)nnc12,-1.51,-8.66
CCCCc1ccc(NC(=O)CSc2nc3ccccc3n3c(CC)nnc23)cc1,10.38,-2.23
CCc1nnc2c(=O)n(CC(=O)Nc3ccc(Br)cc3F)c3ccccc3n12,-3.08,3.54
CC(C)c1nnc2c(=O)n(CC(=O)Nc3cccc(Cl)c3)c3ccccc3n12,5.77,-3.24
O=c1c2nn(Cc3ccc(F)cc3)c(=O)n2ccn1-c1ccccc1,14.99,-4.05
COc1ccc(-c2cc3c4nnc(SCC(=O)NCc5cccc(OC)c5OC)n4ccn3n2)cc1,4.12,-5.71
CC(C)Sc1ccc2nn(CC(=O)Nc3ccc(F)cc3Cl)c(=O)n2n1,-4.06,-3
COc1ccc(-c2cc3c4nnc(SCC(=O)Nc5cccc(Cl)c5C)n4ccn3n2)cc1,-7.92,-11.64
COc1ccc(CNC(=O)Cn2nc3c(SC4CCCCC4)nccn3c2=O)cc1,8.37,-2.77

Structure (SMILES),Inhibition (Staphylococcus aureus) [%],Inhibition (Escherichia coli) [%]
CC(=O)c1cccc(NC(=O)Cn2c(=O)c3nnc(C(C)C)n3c3ccccc32)c1,9.36,0.14
COc1ccc(-c2cc3c4nn(CC(=O)Nc5ccccc5)c(=O)n4ccn3n2)cc1,3.97,7.52
CCOC(=O)c1ccc(NC(=O)Cn2nc3c(SCc4ccc(Cl)cc4)nccn3c2=O)cc1,-2.95,-14.83
Cc1ccc(C)c(CN(c2ccc(F)c(F)c2)S(=O)(=O)c2cccn3cnnc23)c1,5.14,0.2
Cc1ccc(NC(=O)CSc2nnc3c(=O)n(-c4ccccc4)ccn23)c(C)c1,7.2,-16.98
CCc1ccc(N(Cc2ccccc2C)S(=O)(=O)c2cccn3c(C)nnc23)cc1,9.52,-5.19
COc1cccc(-n2ccn3c(SCC(=O)c4c[nH]c5ccccc45)nnc3c2=O)c1,3.92,-5.66
O=C(Cn1nc2c(Oc3ccccc3)nccn2c1=O)Nc1ccccc1F,6.14,-2.38
Cc1ccc(NC(=O)Cn2nc3c4cc(-c5ccc(C)c(C)c5)nn4ccn3c2=O)cc1,7.11,-1.34
CCc1nnc2c(SCC(=O)Nc3ccccc3Br)nc3ccccc3n12,10.46,0.26
C=Cc1ccc(CN(c2ccc(Cl)cc2)S(=O)(=O)c2cccn3c(C)nnc23)cc1,6.06,-3.28
CCc1ccc(NC(=O)Cn2nc3ccc(SC(C)(C)C)nn3c2=O)cc1,4.76,-1.87
CC(C)(C)NC(=O)Cn1nc2n(Cc3ccco3)c(=O)c3sccc3n2c1=O,-2.47,-8.7
O=C(Cn1nc2c3sccc3ncn2c1=O)Nc1ccc2c(c1)OCO2,-1.71,-14.29
COc1ccccc1N1CCN(C(=O)CSc2nc3ccccc3n3cnnc23)CC1,11.06,4.69
CC(=O)c1cccc(NC(=O)CSc2nc3ccccc3n3c(C)nnc23)c1,-0.38,-4.41
